According to PubChem BioAssay AID1159580 (chemical genetic matrix, 2015):
Several values for one entry are separate records, joined by “and”; a condition that tells them apart may be missing. Identical values can stand only once. The campaign covered roughly 5,500 compounds. About 2,000 (36%) were called active. Inconclusive results (about 18%) are left out. Cut-off read from the data, not from the text of the source: active = normalized growth mostly below about 0.91 (no sharp cut-off); inconclusive = no clear call, values can overlap the other calls; inactive = mostly above about 0.92. This is one part of the list.

Assay: chemical genetic growth profiling, strain panel (AID 1159580);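 note: tested at 20 µM; growth read once vehicle control cultures reached saturation at 30 °C; 1 = growth at the plate median or of vehicle wells; lower values mean less growth of the strain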
Settings: S. cerevisiae deletion strains, growth OD

Measured: normalized growth

C=C(C)C1CNC(C(=O)O)C1CC(=O)O (stereo unspecified)
inactive: locus YAL013W, strain DEP1, active compounds read low 1.01 | locus YAL021C, strain ccr4, active compounds read low 0.995 | locus YAL026C, strain drs2, active compounds read low 0.996 | locus YAL030W, strain snc1, active compounds read low 0.99 | locus YBL061C, strain skt5, active compounds read low 0.992 | locus YBR009C, strain hhf1, active compounds read low 0.987 | locus YBR021W, strain FUR4, active compounds read low 0.986 | locus YBR023C, strain chs3, active compounds read low 0.987 | locus YBR171W, strain sec66, active compounds read low 0.986 | locus YBR229C, strain ROT2, active compounds read low 1.01 | locus YBR231C, strain swc5, active compounds read low 1 | locus YBR279W, strain paf1, active compounds read low 0.997 | locus YCL011C, strain gbp2, active compounds read low 0.985 | locus YCL016C, strain dcc1, active compounds read low 0.998 | locus YCL029C, strain bik1, active compounds read low 1.03 | locus YCL061C, strain MRC1, active compounds read low 0.999 | locus YCL069W, strain vba3, active compounds read low 0.995 | locus YCR088W, strain abp1, active compounds read low 0.988 | locus YDL005C, strain med2, active compounds read low 0.984 | locus YDL035C, strain GPR1, active compounds read low 1.03 | locus YDL040C, strain nat1, active compounds read low 0.986 | locus YDL074C, strain BRE1, active compounds read low 1.03 | locus YDL101C, strain DUN1, active compounds read low 1.02 | locus YDL185W, strain tfp1, active compounds read low 1.04 | locus YDL192W, strain arf1, active compounds read low 1.02 | locus YDR001C, strain nth1, active compounds read low 0.99 | locus YDR069C, strain doa4, active compounds read low 0.981 | locus YDR101C, strain arx1, active compounds read low 1.01 | locus YDR137W, strain rgp1, active compounds read low 0.972 | locus YDR150W, strain NUM1, active compounds read low 1.01 | locus YDR159W, strain sac3, active compounds read low 0.985 | locus YDR162C, strain NBP2, active compounds read low 1.05 | locus YDR195W, strain ref2 0.967 | locus YDR297W, strain sur2, active compounds read low 0.993 | locus YDR318W, strain mcm21, active compounds read low 1.01 | locus YDR334W, strain swr1, active compounds read low 0.992 | locus YDR335W, strain msn5, active compounds read low 0.994 | locus YDR388W, active compounds read low 1.01 | locus YDR392W, strain spt3, active compounds read low 0.947 | locus YDR502C, strain sam2, active compounds read low 1.03 | locus YEL003W, strain gim4, active compounds read low 0.999 | locus YEL037C, strain rad23, active compounds read low 0.988 | locus YEL061C, strain CIN8 (second series), active compounds read low 0.986 | locus YEL061C, strain CIN8, active compounds read low 1 | locus YER015W, strain faa2, active compounds read low 0.993 | locus YER016W, strain bim1, active compounds read low 0.978 | locus YER110C, active compounds read low 1.02 | locus YER111C, strain swi4, active compounds read low 0.996 | locus YER155C, strain BEM2 (second series), active compounds read low 0.989 | locus YER155C, strain BEM2, active compounds read low 0.99 | locus YER167W, strain BCK2, active compounds read low 1.01 | locus YFR010W, strain ubp6, active compounds read low 0.996 | locus YGL078C, strain dbp3, active compounds read low 1.02 | locus YGL086W, strain mad1, active compounds read low 1.02 | locus YGL167C, strain pmr1, active compounds read low 0.996 | locus YGL173C, strain kem1, active compounds read low 0.983 | locus YGL227W, strain vid30, active compounds read low 0.989 | locus YGL240W, strain doc1, active compounds read low 1.01 | locus YGL248W, strain PDE1, active compounds read low 1.01 | locus YGL253W, strain hxk2, active compounds read low 1 | locus YGR135W, strain pre9, active compounds read low 1.03 | locus YGR252W, strain gcn5, active compounds read low 1.07 | locus YHR013C, strain ard1, active compounds read low 0.984 | locus YHR027C, strain rpn1, active compounds read low 0.989 | locus YHR030C, strain SLT2, active compounds read low 1.01 and 0.998 | locus YHR079C, strain IRE1 (second series), active compounds read low 1.02 | locus YHR079C, strain IRE1, active compounds read low 0.987 | locus YHR094C, strain hxt1, active compounds read low 1.03 | locus YHR129C, strain ARP1, active compounds read low 1.02 | locus YHR142W, strain chs7, active compounds read low 0.988 | locus YHR200W, strain rpn10, active compounds read low 1.01 | locus YIL066C, strain RNR3, active compounds read low 1.04 | locus YIL073C, strain SPO22, active compounds read low 1.07 | locus YIL125W, strain kgd1, active compounds read low 1.02 | locus YIR030C, strain dcg1, active compounds read low 1.02 | locus YJL092W, strain hpr5, active compounds read low 0.989 | locus YJL095W, strain BCK1 (second series), active compounds read low 0.99 | locus YJL095W, strain BCK1, active compounds read low 1.05 and 0.992 | locus YJL115W, strain asf1, active compounds read low 0.98 | locus YJL129C, strain trk1, active compounds read low 1 | locus YJL134W, strain LCB3, active compounds read low 1.01 | locus YJL154C, strain vps35, active compounds read low 0.99 | locus YJL164C, strain tpk1, active compounds read low 0.999 | locus YJL166W, strain qcr8, active compounds read low 0.996 | locus YJL168C, strain set2, active compounds read low 1.01 | locus YJL187C, strain SWE1 (second series), active compounds read low 1.03 | locus YJL187C, strain SWE1, active compounds read low 0.998 | locus YJR043C, strain POL32, active compounds read low 1.02 | locus YJR066W, strain TOR1, active compounds read low 0.931 | locus YJR075W, strain HOC1, active compounds read low 1.03 | locus YKL009W, strain mrt4, active compounds read low 1.03 | locus YKL068W, active compounds read low 1.02 | locus YKL085W, strain MDH1 (second series), active compounds read low 1.01 | locus YKL085W, strain MDH1, active compounds read low 1.01 | locus YKL160W, strain elf1, active compounds read low 1 | locus YKR001C, strain vps1, active compounds read low 1.03 | locus YKR026C, strain gcn3, active compounds read low 0.971 | locus YKR091W, strain srl3, active compounds read low 0.999 | locus YLL001W, strain dnm1, active compounds read low 0.994 | locus YLL026W, active compounds read low 1 | locus YLL041C, strain sdh2, active compounds read low 0.996 | locus YLR027C, strain aat2, active compounds read low 0.992 | locus YLR039C, strain RIC1, active compounds read low 1.11 | locus YLR058C, strain SHM2, active compounds read low 1.02 | locus YLR102C, strain apc9, active compounds read low 1.01 | locus YLR113W, strain HOG1, active compounds read low 0.987 | locus YLR221C, strain rsa3, active compounds read low 0.998 | locus YLR258W, strain gsy2, active compounds read low 0.988 | locus YLR262C, strain YPT6 (second series), active compounds read low 0.991 | locus YLR262C, strain YPT6, active compounds read low 1.09 | locus YLR268W, strain sec22, active compounds read low 1.02 | locus YLR320W, strain mms22, active compounds read low 0.991 | locus YLR330W, strain CHS5, active compounds read low 1.01 | locus YLR342W, strain FKS1 (second series), active compounds read low 1.04 | locus YLR342W, strain FKS1, active compounds read low 0.987 | locus YLR357W, strain rsc2, active compounds read low 0.975 | locus YLR370C, strain arc18, active compounds read low 0.986 | locus YLR371W, strain rom2, active compounds read low 0.995 | locus YLR384C, strain iki3, active compounds read low 0.97 | locus YLR418C, strain cdc73, active compounds read low 1.03 | locus YML016C, strain PPZ1, active compounds read low 1.02 | locus YML032C, strain rad52, active compounds read low 1.03 | locus YML120C, strain ndi1, active compounds read low 1 | locus YML124C, strain tub3, active compounds read low 1.02 | locus YMR058W, strain fet3, active compounds read low 0.993 | locus YMR078C, strain ctf18, active compounds read low 1.03 | locus YMR125W, strain sto1, active compounds read low 0.97 | locus YMR129W, active compounds read low 1 | locus YMR205C, strain PFK2, active compounds read low 0.962 | locus YMR223W, strain ubp8, active compounds read low 1.02 | locus YMR231W, strain pep5, active compounds read low 0.989 | locus YMR307W, strain GAS1, active compounds read low 1.07 | locus YNL067W, strain RPL9B, active compounds read low 1.02 | locus YNL071W, strain lat1, active compounds read low 0.999 | locus YNL153C, strain GIM3, active compounds read low 1.02 | locus YNL183C, strain NPR1, active compounds read low 0.909 | locus YNL209W, strain ssb2, active compounds read low 0.991 | locus YNL233W, strain BNI4, active compounds read low 1.03 | locus YNL248C, strain rpa49, active compounds read low 1.01 | locus YNL250W, strain rad50, active compounds read low 1.03 | locus YNL271C, strain bni1, active compounds read low 1.02 | locus YNL298W, strain CLA4, active compounds read low 1.02 | locus YNL307C, strain MCK1, active compounds read low 1.02 | locus YNL322C, strain KRE1 (second series), active compounds read low 0.991 | locus YNL322C, strain KRE1, active compounds read low 1 | locus YNR049C, strain mso1, active compounds read low 0.986 | locus YNR052C, strain pop2, active compounds read low 1.01 | locus YOL006C, strain TOP1, active compounds read low 1.14 | locus YOL012C, strain htz1 0.909 | locus YOL147C, strain pex11, active compounds read low 1.01 | locus YOR001W, strain rrp6, active compounds read low 1.01 | locus YOR061W, strain CKA2, active compounds read low 1.01 | locus YOR069W, strain VPS5, active compounds read low 1.01 | locus YOR070C, strain gyp1, active compounds read low 0.985 | locus YOR080W, strain dia2, active compounds read low 0.983 | locus YOR083W, strain WHI5, active compounds read low 1 | locus YOR106W, strain vam3, active compounds read low 1.02 | locus YOR136W, strain idh2, active compounds read low 1.02 | locus YOR144C, strain elg1, active compounds read low 1 | locus YOR184W, strain ser1, active compounds read low 1.02 | locus YOR231W, strain MKK1, active compounds read low 0.992 | locus YOR265W, strain rbl2, active compounds read low 0.994 | locus YOR270C, strain vph1, active compounds read low 1.02 | locus YOR290C, strain snf2, active compounds read low 1 | locus YOR316C, strain cot1, active compounds read low 1 | locus YPL051W, strain arl3, active compounds read low 0.998 | locus YPL055C, strain LGE1, active compounds read low 1.03 | locus YPL078C, strain atp4, active compounds read low 1.01 | locus YPL106C, strain sse1, active compounds read low 0.978 | locus YPL240C, strain hsp82, active compounds read low 0.997 | locus YPL256C, strain CLN2, active compounds read low 0.977 | locus YPR119W, strain clb2, active compounds read low 1 | locus YPR141C, strain kar3, active compounds read low 1.03 | locus YPR163C, strain tif3, active compounds read low 1.02 | locus YPR167C, strain met16, active compounds read low 1.02 | strain wtn01, active compounds read low 1.02
